According to PubChem BioAssay (NCATS):
“And” between values parts separate entries of the source, which are not always exact repeats. Equal values may be shown once. Results filed as inconclusive are left out. A structure can be active in one record and inactive in another. The source made the active and inactive calls. Unless noted, calls come from the whole dose curve; as a rule, active = well fitted curve in the direction sought with a large enough effect; inconclusive = small, poorly fitted or top-dose-only effect, or another doubt; inactive = no such curve, though single readings can be large; an effect the other way counts as inactive or inconclusive.

Assays:
[1] = qHTS to identify inhibitors of the type 1 interferon - major histocompatibility complex class I in skeletal muscle: primary screen against the NCATS Mechanism Interrogation Plate v5.0 (MIPE) Libary (AID 1347411);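 note: plate controls were vehicle for no effect and reference inhibitor for full effect; nearly all actives have a fitted effect of over 65% in size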
Method in brief: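 Luminescence from HiBiT-tagged endogenous HLA-B*08:01 served as the MHC class I read-out. CRISPR-engineered C25cl48 human myoblasts received 4.0 ng/ml IFN-beta plus compound for 24 hrs, with an 11-point, 1:3 series topping at 46 uM final.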

[2] = molecular target: Glutathione peroxidase 1 (Homo sapiens) (UniProt P07203); assay: Primary qHTS Assay for Inhibitors of Recombinant Selenoprotein Glutathione Peroxidase 1 (GPX1) (AID 1845191); note: nearly all actives have a fitted effect of over 65% in size
Sequence of Glutathione peroxidase 1 (Homo sapiens) (P07203 whole entry, looked up): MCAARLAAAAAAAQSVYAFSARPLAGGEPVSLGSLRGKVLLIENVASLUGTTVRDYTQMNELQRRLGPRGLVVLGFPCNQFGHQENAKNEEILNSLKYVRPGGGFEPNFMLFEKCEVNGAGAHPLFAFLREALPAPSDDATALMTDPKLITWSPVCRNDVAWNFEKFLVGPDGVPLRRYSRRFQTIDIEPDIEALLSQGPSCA
Method in brief: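 Recombinant GPX1 (10 nM final) was preincubated with compound for 30 min at room temperature, then reacted with 1 mM GSH, 0.5 mM CHP, 0.5 mM NADPH and 100 nM glutathione reductase; NADPH fluorescence (340/450 nm) was read at 0 and 15 min.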

[3] = molecular target: Phospholipid hydroperoxide glutathione peroxidase GPX4 (Homo sapiens) (UniProt P36969); assay: Primary qHTS Assay for Inhibitors of Recombinant Selenoprotein Glutathione Peroxidase 4 (GPX4) (AID 1845192); settings: outcome: dose series up to 50 µM unless noted; note: nearly all actives have a fitted effect of over 65% in size; note: potency is the fitted concentration of half-maximal effect
Sequence of Phospholipid hydroperoxide glutathione peroxidase GPX4 (Homo sapiens) (P36969 whole entry, looked up): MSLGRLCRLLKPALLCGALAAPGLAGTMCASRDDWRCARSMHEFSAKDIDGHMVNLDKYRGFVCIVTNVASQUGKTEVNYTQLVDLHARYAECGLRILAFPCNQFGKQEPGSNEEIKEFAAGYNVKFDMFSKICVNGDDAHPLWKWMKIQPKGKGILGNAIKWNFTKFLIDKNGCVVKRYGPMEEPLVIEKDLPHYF
Method in brief: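 GR-coupled readout: 100 nM GR, 1 mM GSH, 0.5 mM NADPH; NADPH fluorescence (ex 340/em 450 nm) read at t=0 and after 15 min RT. GPX4 200 nM, preincubated 30 min with compound; substrate 0.5 mM CHP.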

[4] = qHTS drug screen for cell cycle checkpoint inhibitors in PARPi-resistant BRCA-mutant ovarian cancer cell lines. (AID 1963452; calls by dose curve); settings: PEO1/OlaR viability, CellTiter-Glo luminescence, 96 h, stronger effect = lower value
Method in brief: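 PEO1, PEO4 and PEO1/OlaR ovarian cancer cells, 600 per well, exposed 96 h at 37C to a dilution series. Viability read by CellTiter-Glo luminescence, normalized to DMSO and empty wells; activity summarized as Z-AUC.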

[5] = NCATS anti-infectives library activity on HEK293 viability as a counter-qHTS vs the C. elegans viability qHTS (AID 1745854);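 note: HEK293 cells exposed to compounds for 24 hr before the viability read; % is set by controls: 0 for no effect and ±100 for the full control effect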
Method in brief: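 Compounds were acoustically plated (several concentrations, 1:5, final up to 41.7 uM), then 1500 HEK293 cells added per well and incubated 24 hr at 37C, 5% CO2. CellTiter-Glo was added and luminescence read after 10 min.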

[6] = Primary qHTS for inhibitors of nuclear receptor binding SET domain protein 2 (NSD2) in an RCH-ACV wild type WT cells (2C) (AID 1645877); note: potency is the fitted concentration of half-maximal effect; nearly all actives have a fitted effect of over 70% in size
[7] = measured here: PEO1 parental Z-AUC

| Molecule | Potency [1] | Potency [2] | Potency [3] | Z-AUC [4] | Z-AUC [4, 7] | Z-AUC ([4]; measured here: PEO4 Z-AUC) | Potency [5] | Potency [6] |
| --- | --- | --- | --- | --- | --- | --- | --- | --- |
| CC1(C)SCCN(S(=O)(=O)c2ccc(OCC#CCO)cc2)[C@H]1C(=O)NO | inactive | inactive | inactive | 0.823 (inactive) | 0.238 | 0.33 |  |  |
| CS(=O)(=O)c1ccc([C@@H](CC2CCCC2)C(=O)Nc2nccs2)cc1 | inactive | inactive | inactive | 0.78 (inactive) | 0.607 | 0.595 |  |  |
| CC(C)OC(=O)[C@H](C)N[P@](=O)(OC[C@H]1O[C@@H](n2ccc(=O)[nH]c2=O)[C@](C)(F)[C@@H]1O)Oc1ccccc1 | inactive | inactive | inactive | -0.0429 (inactive) | 0.659 | 0.765 | inactive |  |
| COc1cc(-c2cn(C)c(=O)c3cnccc23)cc(OC)c1CN(C)C | inactive | inactive | inactive | 1.5 (inactive) | 0.545 | 0.614 |  |  |
| CC(=O)[C@]1(N)Cc2c(O)c3c(c(O)c2[C@@H](O[C@H]2C[C@H](O)[C@H](O)CO2)C1)C(=O)c1ccccc1C3=O | inactive | inactive | inactive | -0.249 (inactive) | -0.44 | -0.284 |  | 23.5 µM (active) |
| CN[C@@H](C)C(=O)N[C@H](C(=O)N1CCC[C@H]1C(=O)Nc1snnc1-c1ccccc1)C1CCCCC1 | inactive | inactive | inactive | 1.43 (inactive) | 0.271 | -0.618 |  |  |
| CCCN(CCC)C(=O)C1=Cc2ccc(-c3ccc(C(=O)N4CCCC4)cc3)cc2N=C(N)C1 | inactive | inactive |  | 0.263 (inactive) | -0.15 | -0.0193 |  | 18.6 µM (active) |
| NS(=O)(=O)c1ccc(NC(=S)N2CCN(C/C=C/c3ccccc3)CC2)cc1 | inactive | inactive | inactive | 0.177 (inactive) | -0.364 | -0.0827 |  |  |
| C=C1/C(=C/C=C2\CCCC3(C)[C@@H]([C@H](C)/C=C/C=C/C(O)(CC)CC)CC[C@@H]23)C[C@@H](O)C[C@@H]1O (stereo partly drawn) | inactive | inactive | inactive and 15.8 µM (active) | -0.128 (inactive) | -0.195 | -0.444 |  | 18.6 µM (active) |
| Ac-PHSCN-NH2 | inactive | inactive |  | -0.465 (inactive) | 0.449 | 0.654 |  | 23.5 µM (active) |
